# HCMV inh – human cytomegalovirus inhibition | HFF cells, HCMV-luciferase reporter, 72 h; active compounds read low | activity change, negative = inhibition, % at 57.5 µM | 410,000 compounds, 4.5% hits; in the data active = activity change below about -60%; inconclusive = no clear call, values can overlap the other calls; inactive = above about -39%
#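 HFF cells seeded 16 h at 37C, treated with compounds, infected with luciferase-reporter HCMV at MOI 1 PFU/cell; luciferase read at 72 h post infection, normalized to buffer-only and Salinomycin controls.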
# FBPA Giardia inh – blocks Giardia fructose-bisphosphate aldolase activity; A8B2U2; purified Giardia FBPA; Potency, µM (highest dose often 59.6 µM), hits mostly inhibitors; 290,000 compounds, 0.71% hits; AID 2451; note: nearly all actives have a fitted effect of over 55% in size
# Target sequence (A8B2U2 whole entry, looked up): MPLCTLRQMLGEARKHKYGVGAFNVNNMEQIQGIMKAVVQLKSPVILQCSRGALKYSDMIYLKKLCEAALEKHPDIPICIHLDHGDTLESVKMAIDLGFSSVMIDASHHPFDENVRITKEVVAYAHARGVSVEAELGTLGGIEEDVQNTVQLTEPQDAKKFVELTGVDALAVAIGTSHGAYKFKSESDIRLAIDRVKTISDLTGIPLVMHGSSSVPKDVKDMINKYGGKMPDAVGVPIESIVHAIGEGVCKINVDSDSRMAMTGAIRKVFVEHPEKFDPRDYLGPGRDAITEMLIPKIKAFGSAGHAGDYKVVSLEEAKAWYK
#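 Giardia FBPA (40 nM reagent) was preincubated 10 min at RT with compound (up to 57.5 uM final), then substrate plus GAPDH/TPI/NAD/arsenate coupling system with diaphorase/resazurin was added; resorufin fluorescence (525/598 nm) was read after 20 min.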
# Sm TGR block – blocks Schistosoma mansoni thioredoxin glutathione reductase. Q962Y6. purified TGR, DTNB reduction, TNB absorbance 405 nm. Potency, µM (titrated, usually from 114 µM), most hits filed as inhibitors. 360,000 compounds, 3% hits; note: nearly all actives have a fitted effect of over 60% in size
#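 TGR 20 nM + NADPH 100 uM (dispensed conc.), cpd preinc 15 min RT; start with NADPH (500 uM addition) then DTNB (15 mM addition). Kinetic TNB absorbance, 405 nm filter. Four-parameter Hill fit across titration.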
# Pf growth 48h – P. falciparum growth inhibition at 48 hours (one generation) | P. falciparum luciferase growth in erythrocytes, 48 h | Potency, µM (doses to about 28.7 µM), actives largely listed as inhibitors | 310,000 compounds, 5.9% hits
#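 First compound was added to culture medium, then infected red cells at 0.1% parasitemia and 2% hematocrit (final). After incubation at 37 C under 5% CO2, luciferase detection reagent was dispensed and light output recorded.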
# Pf growth 96h – inhibits malaria parasite growth, 96 h | P. falciparum luciferase reporter growth, 96 h | Potency, µM (doses to about 28.7 µM), actives largely listed as inhibitors | 320,000 compounds, 6.9% hits | AID 504834
#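 Compounds incubated with erythrocytes infected by luciferase-expressing P. falciparum (2% hematocrit, 0.05% parasitemia final) for 96 hours, 37 C in 5% CO2. Growth inhibition scored as decreased luciferase luminescence.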
# A number is an active result; - = inactive; ? = inconclusive; . = no result given; [ ] = remark or other dose. Shown are actives, neighbours in structure and some others; about 14% of the full set was active somewhere. Unless noted, calls come from the whole dose curve; as a rule, active = well fitted curve in the direction sought with a large enough effect; inconclusive = small, poorly fitted or top-dose-only effect, or another doubt; inactive = no such curve, though single readings can be large; an effect the other way counts as inactive or inconclusive.
SMILES,HCMV inh,FBPA Giardia inh,Sm TGR block,Pf growth 48h,Pf growth 96h
COc1ccc(-c2ccc(C#N)c(SCC(=O)Nc3sc4c(c3C#N)CCC4)n2)cc1,-,-,-,-,-
COc1ccc(-c2nn(C)c3sc(C(=O)NCc4ccco4)cc23)cc1OC,-,-,-,-,-
O=C(CN1C(=O)CC(c2ccco2)Sc2ccccc21)NC1CCCCC1 (centres undefined),-,-,-,?,?
Cc1cc(O)c(CN2CCN(S(=O)(=O)c3cccs3)CC2)cc1C(C)C,-,.,-,1.65µM,4.15µM
[O-]/[N+](=C\c1ccc(OC(F)F)cc1)c1ccccc1,-,-,-,?,-
COC(=O)c1cc(Br)c(=O)n(CCc2ccccc2)c1,-103,-,-,-,-[5.75 µM]
CCOC(=O)C1(Cc2ccccc2C)CCCN(Cc2cn(C)nc2C)C1 (centres undefined),?,-,-,-,-
CN(CC(=O)Nc1cccc(F)c1)C(=O)/C=C/c1cn(Cc2ccccc2)nc1-c1cccnc1,-,.,-,?,10µM
CCCC(=O)Nc1nc2c(ncn2[C@@H]2O[C@H]3COP(=O)(O)O[C@@H]3[C@@H]2OC(=O)CCC)c(=O)[nH]1,.,-,.,.,.
CN1CCN(Cc2cc(=O)n3ccsc3n2)CC1,-89,.,-,-,?
Cc1ccc(/C=C2\C(=O)NC(=O)N(CCc3ccc(F)cc3)C2=O)o1,-,-,11µM,-,-
CC1(C(=O)Nc2ccccc2)CCN1C(=O)Cc1ccc(-c2ccccc2)cc1 (centres undefined),-74.0,.,.,.,.
CCOc1cc(/C=N/NC(=O)c2cccnc2)ccc1OCC(=O)N1CCOCC1,-,-,-,-,-
CCOC(=O)c1ccccc1NC(=O)CN1C(=O)CCS(=O)(=O)c2ccccc21,-,-,39.8µM,-,-
CCOC(=O)N1CCC(N2Cc3cccc(C(=O)Nc4ccc(CC)cc4)c3C2=O)CC1,-,-,-,.,-
CC1Cc2ccccc2N1Cc1cc(=O)n2ccsc2n1 (centres undefined),-,?,22µM,?,13µM
CC1(CCC(=O)O)C(=O)CCC2C1CCC1(C)C2CCC1(C)O (centres undefined),-,.,.,.,.
O=C(CCNC(=O)c1ccccc1)NNC(=O)COc1ccccc1Cl,-,.,.,.,.
O=C(Nc1nnc(-c2ccco2)s1)C1CC1,-,-,45µM,-,-
CC(C)NC(=O)c1onc(CSc2ccc(F)cc2)c1C(=O)NC(C)C,-,.,-,4.65µM,9.28µM
CCN(CC(=O)N1CCCCCC1)S(=O)(=O)c1ccc(Cl)cc1,-,-,-,?,-
O=C(CCCn1c2ccccc2c(=O)c2ccccc21)Nc1ccc(F)cc1Cl,-,.,-,.,.
CCS(=O)(=O)c1nc(S(=O)(=O)c2ccc(C)cc2)c(NCCCN2CCOCC2)s1,-,-,-,?,?
O=C1C=C[C@@H](O)[C@@H]2[C@H]3C(=O)N(c4ccc(F)cc4F)C(=O)[C@@H]3CC[C@@H]12,.,-[12.9 µM],.,.,.
N#Cc1cc[n+](CC(=O)c2ccc(NC(=O)c3ccccc3)cc2)cc1,-,-,-,4.1µM,3.3µM
SMILES,HCMV inh,FBPA Giardia inh,Sm TGR block,Pf growth 48h,Pf growth 96h
CC(C)C[C@H](NC(=O)c1[nH]cnc1C(=O)Nc1ccc(Cl)cc1)C(=O)OC(C)(C)C,-,-,-,13µM,13µM
CS(=O)(=O)Nc1ccccc1-c1cccc2nccn12,-,.,.,.,.
CCOc1ccc2nc(NC(=O)c3ccccn3)sc2c1,-100,?,-,-,-
O=C(c1cccnc1)N1CCN(S(=O)(=O)c2ccc(F)cc2)CC1,-,-,-,-,?
CN(CC(=O)Nc1ccc(F)c(F)c1F)C(=O)C1CCCN1C(=O)c1cccs1 (centres undefined),-,.,.,.,.
Cc1oc(-c2ccc(C(=O)NCc3ccccc3)cc2)nc1CS(=O)(=O)c1ccccc1,-,.,-,.,.
C=CCN1C[C@H](C)N([C@H](c2ccc(C(=O)N(CC)CC)cc2)c2cccc(OC)c2)C[C@H]1C,.,-,.,4.8µM,-
CCOc1cc(/C=C2\N=C(C)OC2=O)cc(Cl)c1OCC(=O)OC,-,.,.,.,.
O=C(c1n[nH]c2ccccc12)N1CCOCC1,-,-,-,-,15µM
CC(C)NC(=O)c1onc(CSc2ccc(Cl)cc2)c1C(=O)NC(C)C,-,-,-,5.22µM,3.29µM
CCc1ccc(CN2CCN(Cc3cc(Br)ccc3O)CC2)cc1,?,?,-,0.23µM,1.2µM
COc1cccc(/C=C/c2nc(S(=O)(=O)c3ccccc3)c(N(C)C)o2)c1,-,-,?,10µM,?
O=C(Nc1nnc(-c2ccco2)s1)c1ccccc1,-,-,25µM,-,-
CC1(C(=O)Nc2ccc3c(c2)OCO3)CCN1C(=O)Cc1ccc(-c2ccccc2)cc1 (centres undefined),-80.8,.,.,.,.
CC(C)(C)NC(=O)CSc1nc(O)cc(=O)[nH]1,-,-,-,-,?
C[C@@H]1CN([C@@H](C)CO)C(=O)CCCn2nncc2CO[C@H]1CN(C)S(C)(=O)=O,-,.,.,.,.
Oc1ccc2cc(Br)ccc2c1CN1CCCC1,-,-,32µM,?,4.7µM
CCCCCCCCCCCCC/C=C/[C@@H](O)[C@H](CO)NC(=O)CCCCCCC,.,-,.,.,.
CCN(CC)CCn1c(=O)n(-c2ccc(Cl)cc2)c(=O)c2c3c(sc21)CN(C)CC3,-,-,?,4.7µM,-
CCOC(=O)N=S(N)(=O)c1ccccc1 (centres undefined),-,-,-,-,10µM
CC1=Nc2ccccc2/C1=C/c1nc(-c2ccc(C)s2)oc1O,-,-,-,-,-
CCN(CC)CCn1c(=N)n(CCOc2ccccc2Cl)c2ccccc21,-98.9,.,-,.,.
CCN(CC(=O)N1CCCC1)S(=O)(=O)c1ccc(Br)cc1,-,-,-,?,-
CCc1noc(C)c1C(=O)NCCN1C(=O)S/C(=C\c2ccccc2F)C1=O,-,.,.,.,.
O=C(CN1C(=O)CCS(=O)(=O)c2ccccc21)Nc1ccc2c(c1)OCCO2,-,-,-,-,-
O=C(Oc1cccc2cccnc12)c1ccccc1,.,-,.,?,-
Cc1ccc2ccccc2c1C(O)c1ncc(-c2ccccc2Cl)[nH]1 (centres undefined),-,.,.,.,.
CCOC(=O)c1nnn(CC(=O)N2N=C(c3cccc4ccccc34)CC2c2ccccc2)c1C(=O)OCC (centres undefined),-,-,-,9.3µM,?
Cc1c(Cl)cn2c(=O)cc(CN3CCN(c4ccc(F)cc4)CC3)nc2c1Cl,.,-,50µM,-,-
Cc1cc(=O)oc2c3c(cc(OCC(=O)NCC4CCC(C(=O)O)CC4)c12)OC(C)(C)CC3 (centres undefined),-,-,-,?,?
